Molecules are shown by their SMILES. Values joined by “and” are separate entries in the source; they are usually repeats but may differ in a detail not shown here. Equal values may be shown once. Results filed as inconclusive are left out. Active and inactive are the calls of the source. Unless noted, calls follow the shape of the dose curve; as a rule, active = well fitted cell-killing curve with a large enough effect; inconclusive = small, poorly fitted or top-dose-only effect; inactive = flat fitted curve, though single readings scatter.

This note sets out measurements from PubChem BioAssay (NCATS).

Experiment [1] is described as follows: Cell Viability - LYMP2-020 (AID 986).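 Also: series mostly up to about 92 µM; cells exposed to compound for 24 h at 37 °C; plate controls were DMSO only for no effect and tetraoctylammonium bromide at 92 µM for full effect; nearly all actives have a fitted effect of over 55% in size.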 In short, it runs like this:
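Seed 2500 cells per well and incubate 5 hr at 37 C. Add compounds at a concentration series and incubate 24 hr at 37 C. Add CellTiter-Glo, wait 30 min at RT, read luminescence, and fit a Hill curve for AC50.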

Experiment [2] in a line: Cell Viability - LYMP2-022 (AID 987).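 Also: 0% = DMSO alone and full effect = tetraoctylammonium bromide at 92 µM; nearly all actives have a fitted effect of over 55% in size.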 An outline of the steps:
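Cells were seeded at 2500 per well, rested 5 hr at 37 C, and treated with titrated compounds for 24 hr at 37 C. Cellular ATP was then quantified by luciferase luminescence, and AC50 values were derived from Hill-modelled concentration-response curves.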

Experiment [3] can be described thus: Cell Viability - LYMP2-026 (AID 989).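 Also: cells exposed to compound for 24 h at 37 °C; % is scaled to controls: 0 for no effect and ±100 for the full control effect; nearly all actives have a fitted effect of over 50% in size.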 An outline of the steps:
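Cells are seeded at 2500 per well and held 5 hr at 37 C. Compounds are added in concentration series for 24 hr, then CellTiter-Glo reagent is applied and luminescence read.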

Experiment [4] in a line: Cell Viability - LYMP1-002 - Assay at 24 hr (AID 993). Also: % is scaled to controls: 0 for no effect and ±100 for the full control effect. An outline of the steps:
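Acute toxicity is measured as concentration-dependent loss of cellular ATP in a human lymphoblastoid line (Coriell LYMP1-002) after 24 h treatment in complete medium. ATP is quantified by luciferase luminescence and AC50 derived by Hill modelling.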

Experiment [5] is described as follows: Cell Viability - LYMP1-002 - Assay at 40 hr (AID 994).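 Also: 0% = DMSO only and full inhibition = 92 µM tetraoctylammonium bromide; nearly all actives have a fitted effect of over 60% in size.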 In short, it runs like this: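 Cells are plated at 2500 per well and rested 5 hr at 37 C. Compounds are added and incubated 40 hr at 37 C. CellTiter-Glo reagent is added for 30 min at room temperature before luminescence is read.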
The target in experiment [6] is Bile acid receptor (Homo sapiens) (UniProt Q96RI1). The experiment can be described thus: qHTS assay for small molecule antagonists of farnesoid X receptor signaling (AID 588526; calls by dose curve; also: % is scaled to controls: 0 for no effect and ±100 for the full control effect). In short, it runs like this:
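Concentration-response titrations were fitted to the Hill equation for half-maximal inhibition and maximal response, with data normalised to 50 uM chenodeoxycholic acid and DMSO control wells. Cells: FXR-UAS-bla HEK293T, dialyzed FBS.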
For orientation: qHTS replaces the single test concentration by a dilution series.

The target of experiment [7] is Glucocorticoid receptor (Homo sapiens) (UniProt P04150). The experiment can be described thus: qHTS assay for small molecule agonists of glucocorticoid receptor signaling (AID 588532; active = well fitted curve in the direction sought with a large enough effect in the signal ratio, with a control signal flat; the % refers to the signal ratio;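 also: 100% = dexamethasone at 0.1 µM and 0% = DMSO only wells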). The settings on record: HeLa MMTV-bla, beta-lactamase ratio, agonist, 18 h; stronger effect = higher value; percent of dexamethasone control, DMSO zero. An outline of the steps: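 MMTV-bla HeLa, beta-lactamase reporter; medium with 1% charcoal/dextran-stripped FBS; cpds up to 92 uM, 18 h, 37 C; CCF4 readout 460/530 nm; Hill fit → EC50, efficacy vs 0.1 uM dexamethasone = 100%.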

Experiment [8] has the same target. The experiment can be described thus: qHTS assay for small molecule antagonists of glucocorticoid receptor signaling (AID 588533; active = well fitted inhibition curve with a large enough effect in the signal ratio, with a control signal flat, not every such curve was filed as active; the % refers to the signal ratio;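 also: cells stimulated with 2 nM dexamethasone as agonist; % is scaled to controls: 0 for no effect and ±100 for the full control effect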). In short, it runs like this:
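Antagonist-mode qHTS: compound titrations added to GRE-bla HeLa cells, then dexamethasone 2 nM final; 18 h, 37 C. CCF4 FRET fluorescence normalized to dexamethasone and DMSO; IC50 from Hill fit.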

Experiment [9] is described as follows: qHTS assay for small molecule antagonists of peroxisome proliferator-activated receptor delta signaling (AID 588535; active = well fitted inhibition curve with a large enough effect in the signal ratio, with a control signal flat, not every such curve was filed as active; the % refers to the signal ratio; also: potency is read from the fitted curve at half-maximal effect;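 as to max response: cells co-treated with a PPAR-delta agonist as stimulator during compound exposure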). As to conditions: HEK293T PPARd-UAS-bla, beta-lactamase FRET ratio, 18 h; 460 nm channel. An outline of the steps:
(§1)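 Inhibition of PPAR-delta response element-driven beta-lactamase expression is measured in HEK293T cells exposed to a compound titration series for 18 hrs at 37 C. Half-maximal inhibition comes from Hill equation fitting.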

Experiment [10] has as its target Peroxisome proliferator-activated receptor delta (Homo sapiens) (UniProt Q03181). Described as above. In short, it runs like this:
as §1

The target of experiment [11] is Peroxisome proliferator-activated receptor gamma (Homo sapiens) (UniProt P37231). The experiment can be described thus: qHTS assay for small molecule agonists of peroxisome proliferator-activated receptor gamma signaling (AID 588536; active = well fitted curve in the direction sought with a large enough effect in the signal ratio, with a control signal flat, not every such curve was filed as active; the % refers to the signal ratio;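 also: 0% = DMSO basal wells and 100% = rosiglitazone at 2 µM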). In short, it runs like this:
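This is an agonist-mode beta-lactamase reporter assay in HEK293 PPAR-gamma-UAS-bla cells with 1% charcoal/dextran FBS. Compound titrations ran 16 h at 37 C before CCF4 detection. EC50 and efficacy are Hill fits scaled to 2 uM rosiglitazone (100%) and DMSO basal.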

Experiment [12] has as its target Vitamin D3 receptor (Homo sapiens) (UniProt P11473). The experiment can be described thus: qHTS assay for small molecule antagonists of vitamin D receptor signaling (AID 588541; calls by dose curve;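 also: receptor activated by calcitriol during compound treatment; series mostly up to about 77 µM; % is scaled to controls: 0 for no effect and ±100 for the full control effect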). In short, it runs like this:
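VDR-UAS-bla HEK293T cells (2000/well, 2% charcoal-stripped FBS) were treated with titrated compounds plus 1-alpha,25-dihydroxyvitamin D3 (50 nM or 3 nM final) for 16 h at 37 C. CCF4 beta-lactamase fluorescence was read; Hill fits gave IC50.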

Experiment [13] has the same target. The experiment can be described thus: qHTS assay for small molecule agonists of vitamin D receptor signaling (AID 588543; calls by dose curve;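 also: 0% = DMSO basal and 100% = reference agonist control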). In short, it runs like this:
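β-lactamase reporter, VDR-UAS-bla HEK293T, agonist mode. Cells plated 5 h at 37 °C, compound titration 16 h at 37 °C, CCF4 dye 2 h RT, ratio 460/530 nm. Hill fit → EC50, efficacy vs 50 nM 1α,25-(OH)2D3.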

A short description of experiment [14]: Cell Viability - LYMP2-024 (AID 988).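 Also: plate controls were DMSO only for no effect and 92 µM tetraoctylammonium bromide for full effect; nearly all actives have a fitted effect of over 60% in size.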 In short, it runs like this:
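qHTS cytotoxicity, human lymphoblastoid line, complete medium; 24 h cpd treatment, 37 C; CellTiter-Glo ATP luminescence readout; tetraoctylammonium bromide positive control; AC50 via Hill fit.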

Experiment [15] addresses Estrogen receptor (Homo sapiens) (UniProt P03372). The experiment can be described thus: qHTS assay for small molecule antagonists of estrogen receptor alpha signaling (AID 588513; active = well fitted curve in the direction sought with a large enough effect in the signal ratio, with a control signal flat, not every such curve was filed as active; the % refers to the signal ratio; also: % is scaled to controls: 0 for no effect and ±100 for the full control effect). In short, it runs like this: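 Beta-lactamase reporter, antagonist mode, HEK 293 GripTite cells; 0.5nM E2 stimulus, 18 h, 37 C; CCF4 dye 2 h RT; fluorescence. IC50 and efficacy from Hill fits, normalized to E2 and DMSO.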

Experiment [16] shares this target. The experiment can be described thus: qHTS assay for small molecule agonists of estrogen receptor alpha signaling (AID 588514; calls by dose curve;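 also: 0% = vehicle only and 100% = reference agonist; nearly all actives have a fitted effect of over 70% in size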). An outline of the steps:
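Efficacy is expressed against 20 nM 17-beta-estradiol (100%) and DMSO basal (0%); EC50 from Hill equation. Assay: beta-lactamase reporter in ER-alpha-UAS-bla HEK 293 cells, 18 h compound incubation, CCF4 detection.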

For experiment [17], the target named is Peroxisome proliferator-activated receptor gamma (Homo sapiens) (UniProt P37231). The experiment can be described thus: qHTS assay for small molecule antagonists of peroxisome proliferator-activated receptor gamma signaling (AID 588537; active = well fitted inhibition curve with a large enough effect in the signal ratio, with a control signal flat, not every such curve was filed as active; the % refers to the signal ratio;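 also: reporter cells co-stimulated with 50 nM rosiglitazone agonist during compound treatment; % of control where 0% means no effect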). In short, it runs like this:
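Compounds are tested as concentration series for inhibition of rosiglitazone-driven (50 nM) reporter expression in GeneBLAzer PPAR-gamma-UAS-bla HEK293 cells. After 16 h at 37 C, CCF4 substrate is added for 2 h at room temperature and blue/green fluorescence is measured.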

Experiment [18] addresses Androgen receptor (Homo sapiens) (UniProt P10275). The experiment can be described thus: qHTS assay for small molecule agonists of androgen receptor signaling (AID 588515; active = well fitted curve in the direction sought with a large enough effect in the signal ratio, with a control signal flat; the % refers to the signal ratio; also: % is scaled to controls: 0 for no effect and ±100 for the full control effect). As to conditions: AR-UAS-bla HEK293, beta-lactamase ratio, agonist 16 h; stronger effect = higher value. An outline of the steps:
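Stimulation of an AR-responsive β-lactamase reporter in GripTite HEK293 cells was measured after 16 h compound exposure at 37 °C, via CCF4 fluorescence after 2 h RT. EC50 from Hill fits, normalized to R1881 at 30 nM.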

Chain of Glucocorticoid receptor (Homo sapiens) (P04150 whole entry, looked up): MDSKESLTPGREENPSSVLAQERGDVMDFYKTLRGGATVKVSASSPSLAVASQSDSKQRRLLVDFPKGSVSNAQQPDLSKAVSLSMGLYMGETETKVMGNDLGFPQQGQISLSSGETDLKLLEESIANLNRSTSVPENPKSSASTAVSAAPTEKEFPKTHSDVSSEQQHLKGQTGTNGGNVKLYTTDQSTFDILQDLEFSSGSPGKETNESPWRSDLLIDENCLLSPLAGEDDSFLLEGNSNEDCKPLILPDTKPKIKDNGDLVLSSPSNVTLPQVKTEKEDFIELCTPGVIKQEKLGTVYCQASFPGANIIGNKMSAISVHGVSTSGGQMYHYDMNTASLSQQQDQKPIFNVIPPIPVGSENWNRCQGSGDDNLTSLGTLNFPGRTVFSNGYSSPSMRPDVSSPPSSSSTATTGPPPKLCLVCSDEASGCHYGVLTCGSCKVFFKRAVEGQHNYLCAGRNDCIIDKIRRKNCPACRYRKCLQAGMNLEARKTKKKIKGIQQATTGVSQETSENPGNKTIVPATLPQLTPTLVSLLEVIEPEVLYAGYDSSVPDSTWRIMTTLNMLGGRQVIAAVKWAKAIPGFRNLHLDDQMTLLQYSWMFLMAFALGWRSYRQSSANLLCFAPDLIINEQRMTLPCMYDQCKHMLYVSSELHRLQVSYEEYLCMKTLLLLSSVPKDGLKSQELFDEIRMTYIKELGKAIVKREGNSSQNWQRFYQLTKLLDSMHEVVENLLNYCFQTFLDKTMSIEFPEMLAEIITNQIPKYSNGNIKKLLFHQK
Chain of Bile acid receptor (Homo sapiens) (Q96RI1 whole entry, looked up): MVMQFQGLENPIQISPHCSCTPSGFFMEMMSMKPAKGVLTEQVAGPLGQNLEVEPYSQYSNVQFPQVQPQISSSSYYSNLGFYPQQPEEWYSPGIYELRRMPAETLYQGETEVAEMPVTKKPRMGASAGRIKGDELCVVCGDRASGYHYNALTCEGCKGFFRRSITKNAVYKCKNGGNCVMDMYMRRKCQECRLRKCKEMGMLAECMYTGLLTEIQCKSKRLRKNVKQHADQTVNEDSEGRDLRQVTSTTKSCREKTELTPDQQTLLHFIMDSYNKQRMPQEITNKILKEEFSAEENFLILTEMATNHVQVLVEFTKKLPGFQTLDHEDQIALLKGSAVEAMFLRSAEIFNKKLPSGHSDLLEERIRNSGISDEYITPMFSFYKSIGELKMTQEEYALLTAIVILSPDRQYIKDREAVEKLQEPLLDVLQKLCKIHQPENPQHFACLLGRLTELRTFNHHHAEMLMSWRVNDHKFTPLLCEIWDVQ
Chain of Peroxisome proliferator-activated receptor gamma (Homo sapiens) (P37231 whole entry, looked up): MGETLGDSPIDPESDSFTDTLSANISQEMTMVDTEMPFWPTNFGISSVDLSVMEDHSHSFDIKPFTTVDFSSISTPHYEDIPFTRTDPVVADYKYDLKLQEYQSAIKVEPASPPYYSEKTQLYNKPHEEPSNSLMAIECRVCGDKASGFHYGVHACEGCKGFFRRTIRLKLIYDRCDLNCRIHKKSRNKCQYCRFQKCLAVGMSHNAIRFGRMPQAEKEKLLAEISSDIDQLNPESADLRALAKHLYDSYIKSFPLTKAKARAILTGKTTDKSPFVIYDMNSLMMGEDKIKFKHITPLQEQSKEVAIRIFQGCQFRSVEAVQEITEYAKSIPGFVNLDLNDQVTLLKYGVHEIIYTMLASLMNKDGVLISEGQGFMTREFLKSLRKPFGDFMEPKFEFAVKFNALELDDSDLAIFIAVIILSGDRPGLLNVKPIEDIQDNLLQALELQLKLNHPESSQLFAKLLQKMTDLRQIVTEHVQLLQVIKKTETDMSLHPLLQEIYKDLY
Chain of Vitamin D3 receptor (Homo sapiens) (P11473 whole entry, looked up): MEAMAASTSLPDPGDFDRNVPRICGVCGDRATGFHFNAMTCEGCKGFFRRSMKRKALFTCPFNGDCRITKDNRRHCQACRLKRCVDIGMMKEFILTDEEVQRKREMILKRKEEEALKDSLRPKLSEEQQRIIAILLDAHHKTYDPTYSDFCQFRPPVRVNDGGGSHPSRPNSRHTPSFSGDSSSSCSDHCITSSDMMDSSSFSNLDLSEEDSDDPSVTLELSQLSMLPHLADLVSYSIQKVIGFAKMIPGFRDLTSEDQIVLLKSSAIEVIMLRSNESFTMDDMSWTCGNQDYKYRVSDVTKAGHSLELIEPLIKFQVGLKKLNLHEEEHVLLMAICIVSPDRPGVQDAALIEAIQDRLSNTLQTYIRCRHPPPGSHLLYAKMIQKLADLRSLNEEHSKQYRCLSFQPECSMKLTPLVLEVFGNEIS
Chain of Peroxisome proliferator-activated receptor delta (Homo sapiens) (Q03181 whole entry, looked up): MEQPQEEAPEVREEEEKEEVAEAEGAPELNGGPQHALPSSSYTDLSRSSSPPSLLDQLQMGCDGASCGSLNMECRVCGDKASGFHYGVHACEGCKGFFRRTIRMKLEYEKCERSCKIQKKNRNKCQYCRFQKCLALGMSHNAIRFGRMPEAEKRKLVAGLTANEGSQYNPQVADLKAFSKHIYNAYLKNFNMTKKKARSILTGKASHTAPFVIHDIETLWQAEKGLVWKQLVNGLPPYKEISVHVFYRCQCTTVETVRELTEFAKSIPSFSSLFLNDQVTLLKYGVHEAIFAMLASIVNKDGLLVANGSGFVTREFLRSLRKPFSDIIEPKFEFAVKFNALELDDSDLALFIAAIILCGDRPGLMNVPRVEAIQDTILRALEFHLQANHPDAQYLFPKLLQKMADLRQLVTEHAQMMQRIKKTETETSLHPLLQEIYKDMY
Chain of Estrogen receptor (Homo sapiens) (P03372 whole entry, looked up): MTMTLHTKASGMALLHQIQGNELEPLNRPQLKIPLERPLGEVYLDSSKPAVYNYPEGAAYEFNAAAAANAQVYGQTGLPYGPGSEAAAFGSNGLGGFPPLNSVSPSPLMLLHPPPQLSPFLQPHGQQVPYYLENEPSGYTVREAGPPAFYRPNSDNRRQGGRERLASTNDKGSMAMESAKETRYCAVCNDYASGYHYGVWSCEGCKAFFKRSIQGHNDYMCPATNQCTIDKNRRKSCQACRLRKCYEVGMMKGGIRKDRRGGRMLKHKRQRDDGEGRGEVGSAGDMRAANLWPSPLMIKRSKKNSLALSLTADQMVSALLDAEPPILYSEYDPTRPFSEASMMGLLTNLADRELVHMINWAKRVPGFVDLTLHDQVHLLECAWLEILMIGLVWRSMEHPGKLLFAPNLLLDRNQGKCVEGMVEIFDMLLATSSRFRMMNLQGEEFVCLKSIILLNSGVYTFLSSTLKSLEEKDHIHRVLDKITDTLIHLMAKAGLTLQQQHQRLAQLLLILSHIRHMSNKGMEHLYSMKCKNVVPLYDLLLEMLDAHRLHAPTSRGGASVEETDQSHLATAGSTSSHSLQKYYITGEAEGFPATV
Chain of Androgen receptor (Homo sapiens) (P10275 whole entry, looked up): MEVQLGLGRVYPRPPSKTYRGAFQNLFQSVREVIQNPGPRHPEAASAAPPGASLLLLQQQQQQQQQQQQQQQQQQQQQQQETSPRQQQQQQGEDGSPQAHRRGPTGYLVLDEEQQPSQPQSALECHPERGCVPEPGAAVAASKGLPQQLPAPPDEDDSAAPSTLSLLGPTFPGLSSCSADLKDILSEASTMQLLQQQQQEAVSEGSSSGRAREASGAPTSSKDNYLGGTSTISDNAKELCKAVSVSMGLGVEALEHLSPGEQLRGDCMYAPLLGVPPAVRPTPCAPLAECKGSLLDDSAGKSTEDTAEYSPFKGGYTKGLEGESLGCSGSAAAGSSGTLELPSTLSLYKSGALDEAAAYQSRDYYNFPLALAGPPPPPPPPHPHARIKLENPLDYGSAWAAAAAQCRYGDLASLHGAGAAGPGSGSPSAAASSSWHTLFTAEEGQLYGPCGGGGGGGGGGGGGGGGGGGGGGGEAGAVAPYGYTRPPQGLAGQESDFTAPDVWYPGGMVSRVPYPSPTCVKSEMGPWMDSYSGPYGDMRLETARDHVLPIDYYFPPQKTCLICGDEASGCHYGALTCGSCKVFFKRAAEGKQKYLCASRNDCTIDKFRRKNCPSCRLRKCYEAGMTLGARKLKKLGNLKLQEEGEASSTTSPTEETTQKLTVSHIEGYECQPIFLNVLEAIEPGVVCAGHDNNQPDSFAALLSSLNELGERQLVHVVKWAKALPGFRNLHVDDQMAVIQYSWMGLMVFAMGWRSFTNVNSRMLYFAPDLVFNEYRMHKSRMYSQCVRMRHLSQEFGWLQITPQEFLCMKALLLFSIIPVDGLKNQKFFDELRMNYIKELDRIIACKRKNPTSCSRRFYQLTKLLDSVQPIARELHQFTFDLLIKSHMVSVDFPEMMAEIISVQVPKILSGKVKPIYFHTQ

As to `Nc1nc(-c2ccccc2)cs1`, the Potency result in experiment [1], in [2], in experiment [4], in [5] and in [10] was “inactive” each time. Also, the molecule was called inactive in [3], in experiment [6], in experiment [8], in experiment [11], in experiment [12] and in [13]. In addition, in experiment [7], the activation is 1.27% (inactive). For the same molecule, the max response in experiment [9] was -2.19%.
Consider `C=C(C)C1CC=C(C)C(OC(C)=O)C1` (configuration not stated), for which the Potency entry in experiment [1], in experiment [2], in experiment [14], in experiment [4], in experiment [5] and in experiment [16] was “inactive” in each case. Further, the Potency result in [10] was “inactive”. Also, the result in experiment [3], in experiment [15], in [6], in experiment [8], in [11] and in experiment [17] was inactive. Moreover, the call in experiment [12] and in [13] was inactive. In addition, in experiment [7], the activation was 3.07% (inactive). In addition, in [9], the max response is 6.72%.
Take `Cc1ccc(C)c(O)c1`: the Potency result in experiment [1], in [2], in [4] and in experiment [5] was “inactive” in each case. Also, the molecule was called inactive in [3], in [6], in [11], in experiment [12] and in [13]. Also, the activation in experiment [7] is 4.8% (inactive). In addition, the max response in experiment [9] amounted to 7.19%.
With `O=Nc1ccc(NO)cc1`, the call in experiment [3], in experiment [15], in experiment [8], in experiment [11], in experiment [12] and in [13] was inactive. Also, the Potency entry in [4] is “inactive”. Also, the activation in experiment [7] is 5.11% (inactive). In addition, the max response in [9] is -72.9%. Besides, the Potency in experiment [10] is 12.6 µM (active).
Turning to `O=P(O)(OCc1ccccc1)OCc1ccccc1`, the Potency result in experiment [1], in experiment [2], in [4], in experiment [5] and in experiment [16] was “inactive” in each case. In addition, the molecule was classed as inactive in [3], in experiment [15], in [6], in [11], in experiment [17] and in experiment [12]. Further, in experiment [13], the result was inactive.
On to `C=CCn1c(=O)n(CC=C)c(=O)n(CC=C)c1=O`, for which the Potency entry in experiment [1], in experiment [2] and in [5] was “inactive” each time. In addition, in experiment [7], the activation was -0.0268% (inactive). Besides, the outcome in experiment [8], in [17], in experiment [12] and in experiment [13] was inactive.
Consider `O=C1NC(=O)c2cc([N+](=O)[O-])ccc21`, for which the Potency entry in experiment [1], in experiment [2], in experiment [14], in experiment [5], in experiment [16] and in experiment [10] was “inactive” in each case. Also, the molecule was classed as inactive in [15], in experiment [8] and in experiment [11]. Further, the activation in experiment [18] is -13.5% (inactive); in experiment [7], -4.49% (inactive). Moreover, the max response in experiment [9] was -20.7%.
On to `Cc1ccc2oc(=O)ccc2c1`, for which the Potency entry in [1], in [2], in experiment [14], in [4], in [5] and in experiment [16] was “inactive” each time. In experiment [10], the Potency entry is “inactive”. Besides, the result in experiment [3], in experiment [15], in experiment [6], in experiment [8], in [11] and in experiment [17] was inactive. In addition, the outcome in experiment [12] and in experiment [13] was inactive. Further, the activation in experiment [7] is -1.61% (inactive). The max response in experiment [9] was 1.44% and 30.5%.
Take `CCC(C)O` (configuration not stated): the Potency result in experiment [1], in [2], in experiment [14], in experiment [4], in [5] and in [10] was “inactive” throughout. For the same molecule, the molecule was called inactive in experiment [3], in experiment [6], in [12] and in [13]. Besides, the activation in experiment [7] was 0.0998% (inactive). Further, the max response in experiment [9] was -23.2%.
